Bioassay records: PubChem, several laboratories
GASC-1 inh: human JMJD2C demethylase inhibition; AID 2099; 0.069% of 330,000 active; GST-JMJD2C(1-420) H3K9me3 demethylation, DELFIA europium; Q9H3R0; inhibition, % at 2.35 µM;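 active = more than half of a compound's replicate wells show inhibition beyond 50%, single wells judged on their own value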;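 also: signal counts dimethyl H3K9 product captured on neutravidin plate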
Target sequence (Q9H3R0 1-420 limits assumed): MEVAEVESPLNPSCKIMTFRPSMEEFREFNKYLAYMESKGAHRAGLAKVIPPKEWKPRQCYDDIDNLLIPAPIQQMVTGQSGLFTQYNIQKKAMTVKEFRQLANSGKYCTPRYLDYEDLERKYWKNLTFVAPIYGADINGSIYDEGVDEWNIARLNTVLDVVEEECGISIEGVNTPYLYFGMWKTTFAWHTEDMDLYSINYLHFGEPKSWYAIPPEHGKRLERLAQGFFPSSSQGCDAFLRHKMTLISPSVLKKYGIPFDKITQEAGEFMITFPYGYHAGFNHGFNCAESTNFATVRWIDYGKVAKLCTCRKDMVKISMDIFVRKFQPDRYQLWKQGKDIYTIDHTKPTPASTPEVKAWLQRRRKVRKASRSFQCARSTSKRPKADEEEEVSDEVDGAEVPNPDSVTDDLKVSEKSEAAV
Exocytosis inh: blocks lytic granule exocytosis. 0.66% of 360,000 active. inhibition, % at 10 µM. TALL-104 LAMP-1 surface exposure, flow cytometry; cells stimulated with thapsigargin and PMA;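 active = inhibition above about 55%, limit read from the data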
SMARCA2 activ: SMARCA2 function activation, primary screen. MG213 cells, MMTV-luciferase reporter, dexamethasone, overnight. 1% of 370,000 active. activation, % at 9.1 µM. AID 652017; in the data active = activation above about 7.8%
M18AAP inhibitor: PfM18AAP enzyme inhibition | inhibition, % at 7.35 µM | recombinant PfM18AAP, H-Glu-NHMec fluorogenic cleavage | 1.2% of 290,000 active | AID 1822;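 active = inhibition above the campaign mean inhibition over all tested compounds plus 3 SD, cut at about 28% in these data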
ALR inh: human ALR oxidase inhibition via reduced H2O2. purified ALR, DTT oxidation, H2O2 HRP-luminol luminescence. inhibition, % (concentration not given with the values). 3.8% of 290,000 active;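 active = mean replicate inhibition above about 79%, with every replicate also reaching it, limit read from the data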
beta cell repl: MIN6 beta-cell proliferation induction | MIN6 cells proliferation, ATPlite luminescence, 48 h; cells starved in 0.2% serum; 100% = growth in 10% serum | AID 2380 | 0.29% of 330,000 active | proliferation, % at 10 µM;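 active = compounds whose signal lies at least 3.5 SD above the mean of all wells on their plate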
Hits are given with their value; - = inactive; . = no result given. An excerpt weighted towards active compounds, which were near 5.4% of everything screened.

SMILES	GASC-1 inh	Exocytosis inh	SMARCA2 activ	M18AAP inhibitor	ALR inh	beta cell repl
O=C(CCc1ccccc1)N[C@H]1/C(=N/O)CCC[C@]12C(=O)N(Cc1ccccc1)c1ccccc12	.	.	-	.	.	.
CCCCOCC1CN(CCCC)S(=O)(=O)c2c(cccc2N(C)S(=O)(=O)c2ccc(C)cc2)O1 (configuration not stated)	.	.	-	.	.	.
Nc1ccc(Cc2nc3cc4ccccc4cc3[nH]2)cc1	-	.	-	-	-	-
Cc1cccc(CN2CCN(C3CN(Cc4cn(Cc5ccc(C(F)(F)F)cc5)nn4)S(=O)(=O)C3)CC2)c1 (configuration not stated)	.	.	-	.	.	.
CCCCCCN1CCS(=O)(=O)N(Cc2ccc(F)cc2)C(C(=O)OC)C1 (configuration not stated)	.	.	-	.	.	.
COC(=O)[C@]12C[C@H](CC(=O)N3CCCC3)C(=O)N(CCc3ccc(OC)c(OC)c3)C1=C[C@H](C(C)(C)C)O[C@@H]2C	.	.	-	.	.	.
O=C(NCc1ccccn1)c1cccc(S(=O)(=O)Nc2ccc(SC(F)F)cc2)c1	-	-	-	.	98	-
O=C(CSc1nc2ccccc2c(=O)n1-c1ccc(F)c(Cl)c1)Nc1cccc(S(=O)(=O)N2CCOCC2)c1	-	-	-	-	98	-
CCN(CC)c1ccc(/C=N/n2c(-c3ccccc3Br)n[nH]c2=S)cc1	-	-	-	-	97	-
O=C(c1c[nH]c2ccccc12)N1CCN(c2ccccc2)CC1	-	-	-	-	87	-
CN(C)CC(O)CN(c1ccccc1)c1ccccc1 (configuration not stated)	-	-	-	-	99	-
COc1ccc(S[C@]2(C(=O)N3CCN(c4ncccn4)CC3)CC(=O)N(C(=O)C3CC3)[C@@H]2c2ccc(OC)cc2)cc1	.	.	-	.	.	.
O=C1N(CCCO)CCC12CCC(c1ccccc1)CC2 (configuration not stated)	.	.	-	.	.	.
CC1CC(N(C(=O)c2ccco2)c2ccccc2)c2ccccc2N1 (configuration not stated)	-	-	-	-	97	-
CCCCCCCCCCCCN1[C@@H](CC(=O)O)c2cc(C(F)(F)F)ccc2S1(=O)=O	-	-	-	.	98	-
COc1cccc(C2NC(=S)N(Cc3ccccc3)C(C)=C2C(C)=O)c1 (configuration not stated)	.	.	-	.	.	.
CN(N=Cc1ccc(N(C)C)cc1)C(=O)c1ccccc1N	.	.	-	.	.	.
O=C(c1cccc(C(F)(F)F)c1)N1CC[C@H]2[C@H](CCCN2Cc2ccccc2)C1	.	.	-	.	.	.
CC(C)C[C@H]1COc2cc(Br)ccc2S(=O)(=O)N1Cc1cn(CCC2OCCO2)nn1	.	.	-	.	.	.
O=C(O)CCC(=O)NCCn1c(-c2ccccc2)csc1=Nc1ccccc1	-	-	-	-	92.2	-
COc1cc(/C=N/Nc2nc(N3CCCC3)nc(N3CCCC3)n2)ccc1O	-	-	-	-	99	-
Cc1ccc(C(=O)C2CCN(CC(=O)NCc3cccs3)CC2)cc1	.	.	-	.	.	.
Cc1ccc(C(=O)n2ccc3ccc(-c4ccc5ccn(Cc6ccc(C#N)cc6)c5c4)cc32)cc1	.	.	-	.	.	.
COc1ccc(-c2nnc(SCC(=O)Nc3ccc(S(=O)(=O)Nc4nccs4)cc3)n2-c2ccc(OC)cc2)cc1	.	.	-	.	.	.
O=[N+]([O-])c1cc(C=NN2CCN(Cc3ccccc3Cl)CC2)ccc1Cl	.	.	-	.	.	.
SMILES	GASC-1 inh	Exocytosis inh	SMARCA2 activ	M18AAP inhibitor	ALR inh	beta cell repl
O=C(Nc1cccc(Cl)c1)Nc1ccccc1C(=O)O	-	-	-	-	-	-
C[C@H](O)[C@@H]1CN2CCc3c([nH]c4cccc(-c5ccccc5)c34)[C@@H]2C[C@@H]1N(C)C(=O)c1ccco1	.	.	-	.	.	.
O=C(NCCSCc1ccco1)Nc1cc(Cl)cc(Cl)c1	-	-	-	-	89	-
CN(C)c1ccc(CN(C(=O)c2ccco2)C2CCS(=O)(=O)C2)cc1 (configuration not stated)	-	-	-	-	82	-
COC(=O)[C@]12C[C@H](CC(=O)NCc3cccc4ccccc34)C(=O)N(Cc3cccc4ccccc34)C1=C[C@H](C(C)(C)C)O[C@@H]2C	.	.	-	.	.	.
Oc1ccc(/C=N/N2CCCCC2)c(O)c1	-	-	-	-	98	-
Cc1ccc(NC2c3ncccc3C(=O)N2Cc2ccc(F)cc2)cc1 (configuration not stated)	-	-	-	-	97.3	-
Oc1cc(-n2cccn2)c(O)cc1-n1cccn1	-	-	-	85	-	.
COC(=O)[C@]12C[C@H](CC(=O)N3CCCC3)C(=O)N(Cc3ccccc3)C1=C[C@H](C(C)(C)C)O[C@@H]2C	.	.	-	.	.	.
N#C/C(=C\c1ccccc1C(F)(F)F)C(=O)Nc1ccccc1	-	-	-	-	90	-
